Experimental data reported in the OligoGym collection.

Molecular target: ACTL6A
Test: pooled miR-30 sensor sort-seq; sequence = guide strand
Conditions: shRNA
Note: reference of the scale not given here.

For TAGTGTTCAAACATTAACTCTG, which sensor-assay potency score (higher = more potent) is on record?
Its sensor-assay potency score (higher = more potent) is 0.293.

With TAATTGTGCCAAGACCTCGTAA as the sequence, how does the sensor-assay potency score (higher = more potent) read?
The sensor-assay potency score (higher = more potent) was -0.587.

ATAGCTTGGAAACTATCCCAGT was tested. Which sensor-assay potency score (higher = more potent) did it give?
The sensor-assay potency score (higher = more potent) was -0.733.

How did the sensor-assay potency score (higher = more potent) turn out when TAGTATTCCACGGTGCCTCTGA was run?
Its sensor-assay potency score (higher = more potent) is 0.0107.

Which sensor-assay potency score (higher = more potent) does the source give for TTACACTGCCATAGAGACCTGG here?
The sensor-assay potency score (higher = more potent) was -0.411.

Which sensor-assay potency score (higher = more potent) does the source give for TTGTGGTGACAACATGACTGAC here?
Its sensor-assay potency score (higher = more potent) is -0.897.

How did the sensor-assay potency score (higher = more potent) turn out when TTTGCTCTAGTATTCCACGGTG was run?
The sensor-assay potency score (higher = more potent) was -0.0557.

With TCCTTCTTCATATTCTTGCTTG as the sequence, how does the sensor-assay potency score (higher = more potent) read?
The sensor-assay potency score (higher = more potent) was -0.909.

Which sensor-assay potency score (higher = more potent) does the source give for TTGCTTGGAAATCCACATCTGT here?
The sensor-assay potency score (higher = more potent) was -0.451.

With TTGACATGCATTTTGTAGGTAT as the sequence, how does the sensor-assay potency score (higher = more potent) read?
Its sensor-assay potency score (higher = more potent) is 0.179.

Which sensor-assay potency score (higher = more potent) does the source give for TTAGTATCTATGTAGTAGGTGG here?
The sensor-assay potency score (higher = more potent) was 0.198.

With TTGCTCTAGTATTCCACGGTGC as the sequence, how does the sensor-assay potency score (higher = more potent) read?
The sensor-assay potency score (higher = more potent) was -0.281.

Which sensor-assay potency score (higher = more potent) does the source give for TTTATCGCCATCTATTTCCATT here?
The sensor-assay potency score (higher = more potent) was -1.13.

With TTTTCTGAGACAGCTCTCTATT as the sequence, how does the sensor-assay potency score (higher = more potent) read?
The sensor-assay potency score (higher = more potent) was -0.807.

Which sensor-assay potency score (higher = more potent) does the source give for AATAGCTTGGAAACTATCCCAG here?
Its sensor-assay potency score (higher = more potent) is -0.568.

For TGACTGACTCCTAACATTGTGT, which sensor-assay potency score (higher = more potent) is on record?
Its sensor-assay potency score (higher = more potent) is -0.541.

How did the sensor-assay potency score (higher = more potent) turn out when TTTGCAATCAATTTCAACCGCA was run?
The sensor-assay potency score (higher = more potent) was 0.585.

With TTACACATATAATTGTGCCAAG as the sequence, how does the sensor-assay potency score (higher = more potent) read?
Its sensor-assay potency score (higher = more potent) is -1.42.

TACACTGCCATAGAGACCTGGT was tested. Which sensor-assay potency score (higher = more potent) did it give?
Its sensor-assay potency score (higher = more potent) is -0.00757.

TTGAATCTGACACTTGAAGTAC was tested. Which sensor-assay potency score (higher = more potent) did it give?
The sensor-assay potency score (higher = more potent) was -0.0659.

For TAACCTGAGGCAACTTCTCTTT, which sensor-assay potency score (higher = more potent) is on record?
The sensor-assay potency score (higher = more potent) was -0.605.

With TTGTGTTTCCTGATAACCCCTT as the sequence, how does the sensor-assay potency score (higher = more potent) read?
Its sensor-assay potency score (higher = more potent) is 0.282.

Molecular target: ACTR3B
Test: as above
Conditions: shRNA

TTACATAACCTTCTGCCACTGG was tested. Which sensor-assay potency score (higher = more potent) did it give?
Its sensor-assay potency score (higher = more potent) is 0.166.

Which sensor-assay potency score (higher = more potent) does the source give for TTTAAAAACCACTTGCTCCATG here?
Its sensor-assay potency score (higher = more potent) is -0.231.

For TTGATCGCATTGATACCCGTGT, which sensor-assay potency score (higher = more potent) is on record?
Its sensor-assay potency score (higher = more potent) is -0.213.

Which sensor-assay potency score (higher = more potent) does the source give for TACGACATTCTTATACAGCGGG here?
Its sensor-assay potency score (higher = more potent) is -0.141.

TTCATCAACAACATCTGAGATG was tested. Which sensor-assay potency score (higher = more potent) did it give?
Its sensor-assay potency score (higher = more potent) is -0.638.

With TTGAGCTTGGTCAACTACCTTT as the sequence, how does the sensor-assay potency score (higher = more potent) read?
The sensor-assay potency score (higher = more potent) was -0.378.

How did the sensor-assay potency score (higher = more potent) turn out when TACTGTTTGATCCACTTCCGGG was run?
Its sensor-assay potency score (higher = more potent) is -0.539.

With TATAACAAACTTCTTCTGGTTG as the sequence, how does the sensor-assay potency score (higher = more potent) read?
The sensor-assay potency score (higher = more potent) was -0.5.

For TTCTGCAAGATACTCTCTGTTT, which sensor-assay potency score (higher = more potent) is on record?
The sensor-assay potency score (higher = more potent) was -0.433.

Which sensor-assay potency score (higher = more potent) does the source give for TTACTTCATCAACAACATCTGA here?
Its sensor-assay potency score (higher = more potent) is -0.87.

For TACTTCATCAACAACATCTGAG, which sensor-assay potency score (higher = more potent) is on record?
The sensor-assay potency score (higher = more potent) was 0.487.

With TCTATAACAAACTTCTTCTGGT as the sequence, how does the sensor-assay potency score (higher = more potent) read?
Its sensor-assay potency score (higher = more potent) is 0.599.

Molecular target: ACYP1
Test: as above
Conditions: shRNA

For TTAGATTTGTGTACAGTGGTAA, which sensor-assay potency score (higher = more potent) is on record?
Its sensor-assay potency score (higher = more potent) is 0.61.

For TTTGCTTTGTCGATGTGTGATT, which sensor-assay potency score (higher = more potent) is on record?
The sensor-assay potency score (higher = more potent) was -0.219.

For TTTTCATTGTTGAAGTTTGCTT, which sensor-assay potency score (higher = more potent) is on record?
The sensor-assay potency score (higher = more potent) was -0.234.

TAACTTATTGACTAATGCTAAT was tested. Which sensor-assay potency score (higher = more potent) did it give?
The sensor-assay potency score (higher = more potent) was -1.36.

For TAATATTAACACACAATAGTTC, which sensor-assay potency score (higher = more potent) is on record?
The sensor-assay potency score (higher = more potent) was -0.41.

TAGGACTTCCTCTTGTTTCAAG was tested. Which sensor-assay potency score (higher = more potent) did it give?
The sensor-assay potency score (higher = more potent) was -0.653.
